{
  "source": "PubChem BioAssay (NCI)",
  "note": "This is part of a sample that, as a whole, favours compounds with a hit. Of some 79,000 tested, about 15% had one in any assay. Values without a mark were called inactive. Active and inactive are the calls of the source. No stated cut-off is given here; in the data, active means growth inhibition above about 70%; inactive means the rest. Where a SMILES comes first, the peptide text is derived from it. The star is where a group is joined. Cbz = O=C(OCc1ccccc1)*",
  "data": [
    {"experiment": "NCI Yeast Anticancer Drug Screen. Data for the mlh1 rad18 strain (AID 175)", "conditions": "S. cerevisiae mlh1 rad18 strain growth inhibition; at 50.0 µM; active compounds read high", "outline": "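In this whole-cell yeast screen, a strain with altered DNA damage repair is challenged with compound, and its growth is measured against matched vehicle-treated controls.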", "values": [
      {"compound": "CCC(COCC(CC)C(=O)O)C(=O)O", "note": "(centres undefined)", "growth inhibition": "15.2%"},
      {"compound": "c1ccc(CCN=C2c3ccccc3-n3cccc32)nc1", "growth inhibition": "16.4%"},
      {"compound": "Cc1ccc(N2C(=O)CSC2=S)cc1C", "growth inhibition": "-9.5%"},
      {"compound": "C=CC(=O)NC(C)C(=O)O", "note": "(centres undefined)", "growth inhibition": "-4.15%"},
      {"compound": "COc1ccc(C(=O)/C=C/C(C)=C/C=N/N(C)c2ccccc2)cc1", "growth inhibition": "17.8%"},
      {"compound": "O=C(O)c1ccc(C2C3C=CC(C3)C2[N+](=O)[O-])cc1", "note": "(centres undefined)", "growth inhibition": "-35.5%"},
      {"compound": "c1ccc(CCc2ccnc3ccccc23)cc1", "growth inhibition": "5.55%"},
      {"compound": "O=[N+]([O-])c1ccc(Nc2ccccc2)c([N+](=O)[O-])c1", "growth inhibition": "8.5%"},
      {"compound": "O=C1CCC2c3ccccc3C(=O)C2C1", "note": "(centres undefined)", "growth inhibition": "9.3%"},
      {"compound": "O=C(NNC(=O)c1ccc2ccccc2c1)c1cccc(Br)c1", "growth inhibition": "-7.95%"},
      {"compound": "N#C/C(=C1\\OC(=O)C(c2ccc(Br)cc2)=C1O)c1ccc(Br)cc1", "growth inhibition": "26.4%"},
      {"compound": "NC(=O)c1csc([C@@H](O)Cc2ccccc2)n1", "growth inhibition": "7.95%"},
      {"compound": "CN1c2ccccc2C(=O)NC12CCN(Cc1ccccc1)CC2", "growth inhibition": "-21.2%"},
      {"compound": "CSc1nc2c([nH]1)c(=O)n(C)c(=O)n2C", "growth inhibition": "7.1%"},
      {"compound": "CC(Nc1ncccn1)Nc1ncccn1", "growth inhibition": "-1.75%"},
      {"compound": "CCc1nc2c([nH]1)c(=O)n(C)c(=O)n2C", "growth inhibition": "20.4%"},
      {"compound": "O=C(Nc1ccn(C2CCC(CO)O2)c(=O)n1)c1ccccc1", "note": "(centres undefined)", "growth inhibition": "-7.55%"},
      {"compound": "C(=N\\c1nc2ccccc2s1)/c1cccs1", "growth inhibition": "-19.4%"},
      {"compound": "CN(C)Cc1cc(C=O)cc(CN(C)C)c1O", "growth inhibition": "5.8%"},
      {"compound": "ClC1CC/C=C\\CC/C=C/CCC1Cl", "note": "(centres undefined)", "growth inhibition": "41.3%"},
      {"compound": "CCOc1ccc2nc(NC(=O)C(=O)C3C(=O)C(CC4C(=O)c5ccccc5C4=O)C(=O)CC3(C)C)sc2c1", "note": "(centres undefined)", "growth inhibition": "8.9%"},
      {"compound": "CCOC(=O)c1cccc(OCC)c1", "growth inhibition": "6.7%"},
      {"compound": "CCc1ccccc1NC(=O)NCC(C)C", "growth inhibition": "-4.35%"},
      {"compound": "CCNC(=O)Nc1ccccn1", "growth inhibition": "-2.4%"},
      {"compound": "NC(=O)N/N=C/c1cccc2ccccc12", "growth inhibition": "-0.7%"},
      {"compound": "CSc1nc(SC)c2cnn(C3OC(CO)C(O)C3O)c2n1", "note": "(centres undefined)", "growth inhibition": "33.4%"},
      {"compound": "O=C(NO)C(=O)Nc1ccc(Cl)cc1[N+](=O)[O-]", "growth inhibition": "44.7%"},
      {"compound": "O=c1c(-c2ccccc2)c(O)on1/C=C1/C=CC=N1", "growth inhibition": "1.5%"},
      {"compound": "CC(=O)OC12C=CC(=O)N1c1ccccc1C(=O)O2", "note": "(centres undefined)", "growth inhibition": "42.4%"},
      {"compound": "O=c1c2ccccc2nc(-c2ccc(Br)cc2)n1NC1OC(CO)C(O)C(O)C1O", "note": "(centres undefined)", "growth inhibition": "12.6%"},
      {"compound": "C=CC(CO)N(CC)CC", "note": "(centres undefined)", "growth inhibition": "11.3%"},
      {"compound": "CC(C)(C)[Si](C)(C)OCC1OC(n2cc(I)c(=O)[nH]c2=O)C(O[Si](C)(C)C(C)(C)C)C1O[Si](C)(C)C(C)(C)C", "note": "(centres undefined)", "growth inhibition": "-33.5%"},
      {"compound": "CC1(C2c3ccccc3CC2OC2CCCCO2)CO1", "note": "(centres undefined)", "growth inhibition": "2.35%"},
      {"compound": "O=C(NC(CSC(=O)OCc1ccccc1)C(=O)Oc1ccc([N+](=O)[O-])cc1)OCc1ccccc1", "note": "(centres undefined)", "growth inhibition": "2.4%"},
      {"compound": "O=C1/C(=C/C=C/c2ccccc2)CCC1CNc1ccc(Br)cc1", "note": "(centres undefined)", "growth inhibition": "9.5%"},
      {"compound": "COc1ccc2c(c1)C1=C(CC2)C(=O)OC1=O", "growth inhibition": "-4.85%"},
      {"compound": "COC(=O)C(NC(=O)C(C)NC(=O)C1CCCN1C(=O)CNC(=O)C(CO)NC(=O)C(NC(=O)OCc1ccccc1)C(C)O)C(C)O", "note": "(centres undefined) (Cbz-TSGPAT-OMe; configuration not given here)", "growth inhibition": "10.6%"},
      {"compound": "CC(=O)C(C(C)=O)[N+](=O)[O-].CC(=O)C(C(C)=O)[N+](=O)[O-].[Cu]", "growth inhibition": "10.6%"},
      {"compound": "CN(C)CCCNc1ccc2nnn3c4ccc([N+](=O)[O-])cc4c(=O)c1c23", "growth inhibition": "80% (active)"}
    ]}
  ]
}
